{
  "source": "PubChem BioAssay",
  "note": "Unmarked numbers belong to inactive results. The rule behind the calls is not given here.",
  "data": [
    {"tested_on": "Aerobactin synthetase IucA (Klebsiella pneumoniae, hypervirulent)", "experiment": "IucA enzyme inhibition, biochemical, LOPAC library, absorbance readout (AID 1346212);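 note: 100% = no compound wells and 0% = no enzyme wells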", "conditions": "IucA enzyme assay, absorbance (OD) readout; stronger effect = lower value;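 tested at 8 µM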", "units": {"remaining activity": "%"}, "values": [
      {"smiles": "O=c1[nH]cc(F)c(=O)[nH]1", "remaining activity": 98.4},
      {"smiles": "NC1(C(=O)O)CC1", "remaining activity": 88.1},
      {"smiles": "Oc1ccc(/C=C/c2cc(O)cc(O)c2)cc1", "remaining activity": 75.6},
      {"smiles": "Cc1cc(N)c2ccccc2[n+]1CCCCCCCCCC[n+]1c(C)cc(N)c2ccccc21", "remaining activity": 105},
      {"smiles": "CC1(C)NC(=O)N(c2ccc([N+](=O)[O-])c(C(F)(F)F)c2)C1=O", "remaining activity": 98.2},
      {"smiles": "c1ccc2c(c1)CCCC2C1=NCCN1", "note": "(configuration not stated)", "remaining activity": 102},
      {"smiles": "OC(CCN1CCCCC1)(c1ccccc1)C1CCCCC1", "note": "(configuration not stated)", "remaining activity": 104},
      {"smiles": "CC(=O)NCCc1c[nH]c2ccc(O)cc12", "remaining activity": 106},
      {"smiles": "NC(CO)C(=O)NNCc1ccc(O)c(O)c1O", "note": "(configuration not stated)", "remaining activity": 111},
      {"smiles": "CCCC(C(=O)OCCN(CC)CC)(c1ccccc1)c1ccccc1", "remaining activity": 118},
      {"smiles": "CN1CCN(C2=Nc3cc(Cl)ccc3Nc3ccccc32)CC1", "remaining activity": 127},
      {"smiles": "CCn1nc(C(=O)O)c(=O)c2cc3c(cc21)OCO3", "remaining activity": 111},
      {"smiles": "C[n+]1cc2c3c(ccc2c2ccc4cc5c(cc4c21)OCO5)OCO3", "remaining activity": 102},
      {"smiles": "CC1=NS(=O)(=O)c2cc(Cl)ccc2N1", "remaining activity": 105},
      {"smiles": "CCC1(C)CC(=O)NC1=O", "note": "(configuration not stated)", "remaining activity": 85.2},
      {"smiles": "CCCCCCCCCCCCCC(=O)O[C@@H]1[C@@H](C)[C@@]2(O)[C@@H](C=C(CO)C[C@]3(O)C(=O)C(C)=C[C@@H]23)[C@@H]2C(C)(C)[C@]12OC(C)=O", "remaining activity": 75.1},
      {"smiles": "CCn1cc(C(=O)O)c(=O)c2ccc(C)nc21", "remaining activity": 122},
      {"smiles": "CCCCC[C@H](CC(=O)NO)C(=O)N[C@H](C(=O)N1CCC[C@H]1CO)C(C)C", "remaining activity": 111},
      {"smiles": "N[C@@H]1CONC1=O", "remaining activity": 112},
      {"smiles": "N=C(N)SCCN", "remaining activity": 109},
      {"smiles": "CC(C)[N+](C)(CCOC(=O)C1c2ccccc2Oc2ccccc21)C(C)C", "remaining activity": 92.2},
      {"smiles": "NS(=O)(=O)c1cc2c(cc1Cl)NCNS2(=O)=O", "remaining activity": 102},
      {"smiles": "CN1C(=O)CC[C@H]1c1cccnc1", "remaining activity": 122},
      {"smiles": "CN1CCN(CCCN2c3ccccc3Sc3ccc(Cl)cc32)CC1", "remaining activity": 86.1},
      {"smiles": "NC/C=C/C(=O)O", "remaining activity": 101},
      {"smiles": "Cn1cnc([N+](=O)[O-])c1Sc1ncnc2nc[nH]c12", "remaining activity": 121},
      {"smiles": "COc1cc([C@@H]2c3cc4c(cc3[C@H](O)[C@H]3COC(=O)[C@H]23)OCO4)cc(OC)c1OC", "remaining activity": 124},
      {"smiles": "CCCNC(C)C(=O)Nc1ccccc1C", "note": "(configuration not stated)", "remaining activity": 96.4},
      {"smiles": "CC(N)C(=O)OC(C)(C)Cc1ccc(Cl)cc1", "note": "(configuration not stated)", "remaining activity": 119},
      {"smiles": "Fc1ccc(C(c2ccc(F)cc2)N2CCN(C/C=C/c3ccccc3)CC2)cc1", "remaining activity": 103},
      {"smiles": "CN(C)[C@@H]1C(=O)C(C(N)=O)=C(O)[C@@]2(O)C(=O)C3=C(O)c4c(O)ccc(Cl)c4[C@@H](O)[C@H]3C[C@@H]12", "remaining activity": 92.3},
      {"smiles": "Fc1ccc([C@@H]2CCNC[C@H]2COc2ccc3c(c2)OCO3)cc1", "remaining activity": 121},
      {"smiles": "CN(C)CCC=C1c2ccccc2C=Cc2ccccc21", "remaining activity": 109},
      {"smiles": "CC1OC1P(=O)(O)O", "note": "(configuration not stated)", "remaining activity": 105},
      {"smiles": "CNCCC(Oc1ccc(C(F)(F)F)cc1)c1ccccc1", "note": "(configuration not stated)", "remaining activity": 96.6},
      {"smiles": "NCCCCCC(=O)O", "remaining activity": 113},
      {"smiles": "O=C(O)C1=CC(=C(c2ccc(O)c(C(=O)O)c2)c2ccc(O)c(C(=O)O)c2)C=CC1=O", "remaining activity": 103}
    ]}
  ]
}
